Several values for one entry are separate records, joined by “and”; a condition that tells them apart may be missing. Equal entries are not always repeated. A number with no mark means an inactive call. Records with an inconclusive call do not appear. A call without a number means that no potency is given here. Activity calls are given as the source filed them. Unless noted, calls follow the shape of the dose curve; as a rule, active = well fitted curve in the direction sought with a large enough effect; inconclusive = small, poorly fitted or top-dose-only effect, or another doubt; inactive = no such curve, though single readings can be large; an effect the other way counts as inactive or inconclusive.
Experiments:
[1] = biological target: Luciferin 4-monooxygenase (Photinus pyralis) (UniProt P08659); assay: Biochemical firefly luciferase enzyme assay for NPC (AID 624030);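 also: purified P. pyralis luciferase at 10 nM with luciferin and ATP substrate; series mostly up to about 59 µM; nearly all actives have a fitted effect of over 70% in size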
Chain of Luciferin 4-monooxygenase (Photinus pyralis) (P08659 whole entry, looked up): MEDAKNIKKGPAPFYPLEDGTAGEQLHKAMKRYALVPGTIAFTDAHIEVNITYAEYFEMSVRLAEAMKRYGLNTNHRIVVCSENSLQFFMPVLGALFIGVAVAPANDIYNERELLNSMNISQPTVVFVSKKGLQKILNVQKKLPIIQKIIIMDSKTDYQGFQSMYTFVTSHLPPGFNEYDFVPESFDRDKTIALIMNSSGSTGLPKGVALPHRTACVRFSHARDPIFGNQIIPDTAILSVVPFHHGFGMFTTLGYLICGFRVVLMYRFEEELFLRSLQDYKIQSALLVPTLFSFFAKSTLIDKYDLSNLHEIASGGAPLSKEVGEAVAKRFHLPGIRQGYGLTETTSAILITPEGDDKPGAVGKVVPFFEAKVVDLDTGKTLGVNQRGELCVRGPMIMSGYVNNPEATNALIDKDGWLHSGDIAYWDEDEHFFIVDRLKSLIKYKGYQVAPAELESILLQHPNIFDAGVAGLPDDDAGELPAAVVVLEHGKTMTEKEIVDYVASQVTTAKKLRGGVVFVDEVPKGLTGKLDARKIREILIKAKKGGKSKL
Procedure, shortened: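 Direct inhibition of firefly luciferase enzyme (10 nM final, 50 mM Tris Acetate) assessed by luminescence within 5 minutes. Percent activity scaled between DMSO and PTC124 positive control, with concentration-effect curves classified by fit quality and response.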

[2] = biological target: Thyroid hormone receptor beta (Homo sapiens) (UniProt P10828); assay: qHTS assay for small molecule antagonists of thyroid hormone receptor beta signaling (AID 588547; active = well fitted inhibition curve with a large enough effect in the signal ratio, with a control signal flat, not every such curve was filed as active; the % refers to the signal ratio;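 also: cells stimulated with 0.4 nM T3 agonist during compound exposure; series mostly up to about 77 µM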); conditions: TR-UAS-bla HEK293, beta-lactamase ratio, antagonist mode, 18 h
Chain of Thyroid hormone receptor beta (Homo sapiens) (P10828 whole entry, looked up): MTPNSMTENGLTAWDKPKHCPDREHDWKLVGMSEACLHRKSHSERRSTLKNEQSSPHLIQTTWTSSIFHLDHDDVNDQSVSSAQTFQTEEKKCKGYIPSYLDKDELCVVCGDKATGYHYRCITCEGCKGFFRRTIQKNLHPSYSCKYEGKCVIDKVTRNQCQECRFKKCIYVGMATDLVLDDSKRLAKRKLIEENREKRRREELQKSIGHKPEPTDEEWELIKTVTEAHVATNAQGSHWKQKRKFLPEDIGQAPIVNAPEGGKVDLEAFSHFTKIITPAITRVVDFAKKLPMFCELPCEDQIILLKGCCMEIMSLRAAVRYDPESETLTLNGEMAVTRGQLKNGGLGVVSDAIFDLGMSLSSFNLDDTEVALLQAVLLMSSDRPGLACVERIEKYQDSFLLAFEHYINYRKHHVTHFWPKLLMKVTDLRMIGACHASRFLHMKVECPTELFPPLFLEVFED
Procedure, shortened: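 Inhibition of T3-driven (0.4nM final) beta-lactamase reporter activity was measured over 0.59 nM to 92 uM compound after 18 h at 37 C. The cells were GripTite HEK293 TR-UAS-bla in charcoal/dextran-stripped serum, with CCF4 ratio read-out and IC50 from Hill fits.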

[3] = biological target: Voltage-gated inwardly rectifying potassium channel KCNH2 (Homo sapiens) (UniProt Q12809); assay: qHTS Assay for Small Molecule Inhibitors of the Human hERG Channel Activity (AID 588834);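 also: top concentration of the series differs between compounds; lower thallium flux fluorescence means stronger hERG block; nearly all actives have a fitted effect of over 50% in size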
Chain of Voltage-gated inwardly rectifying potassium channel KCNH2 (Homo sapiens) (Q12809 whole entry, looked up): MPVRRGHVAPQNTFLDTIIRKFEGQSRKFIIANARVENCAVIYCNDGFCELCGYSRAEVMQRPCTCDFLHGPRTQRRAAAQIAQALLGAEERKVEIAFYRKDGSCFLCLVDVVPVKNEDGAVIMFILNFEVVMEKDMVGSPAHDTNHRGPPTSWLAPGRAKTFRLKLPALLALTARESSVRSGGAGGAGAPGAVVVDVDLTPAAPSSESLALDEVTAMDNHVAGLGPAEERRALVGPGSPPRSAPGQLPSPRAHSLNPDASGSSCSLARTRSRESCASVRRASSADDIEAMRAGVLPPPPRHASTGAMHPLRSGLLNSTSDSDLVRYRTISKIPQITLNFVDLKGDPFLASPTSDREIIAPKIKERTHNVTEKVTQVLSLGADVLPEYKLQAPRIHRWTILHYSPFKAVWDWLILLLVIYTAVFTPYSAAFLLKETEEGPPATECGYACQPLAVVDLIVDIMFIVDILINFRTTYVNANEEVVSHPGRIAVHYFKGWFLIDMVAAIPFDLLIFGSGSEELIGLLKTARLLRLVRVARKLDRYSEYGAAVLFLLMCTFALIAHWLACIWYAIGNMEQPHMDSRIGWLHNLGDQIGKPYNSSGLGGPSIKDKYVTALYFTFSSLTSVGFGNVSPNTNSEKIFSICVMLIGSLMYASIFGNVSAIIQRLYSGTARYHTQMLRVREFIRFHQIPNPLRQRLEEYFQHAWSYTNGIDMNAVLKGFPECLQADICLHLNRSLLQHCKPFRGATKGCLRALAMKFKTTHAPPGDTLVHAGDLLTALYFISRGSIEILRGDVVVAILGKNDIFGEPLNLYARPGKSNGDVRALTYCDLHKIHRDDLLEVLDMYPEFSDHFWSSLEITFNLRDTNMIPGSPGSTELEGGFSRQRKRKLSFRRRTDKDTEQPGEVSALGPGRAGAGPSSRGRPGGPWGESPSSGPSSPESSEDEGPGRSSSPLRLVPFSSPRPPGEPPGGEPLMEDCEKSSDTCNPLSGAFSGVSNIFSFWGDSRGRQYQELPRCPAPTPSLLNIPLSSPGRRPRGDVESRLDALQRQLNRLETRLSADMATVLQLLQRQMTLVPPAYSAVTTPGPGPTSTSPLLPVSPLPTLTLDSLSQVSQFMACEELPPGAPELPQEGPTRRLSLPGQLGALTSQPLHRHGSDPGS
Procedure, shortened: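 Kinetic FDSS fluorescence; U2OS + hERG BacMam (~100 virus particles/cell); FluxOR Tl+ flux; ~10 min cpd; AC50 (Hill).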

[4] = qHTS assay for small molecule agonists of the antioxidant response element (ARE) signaling pathway (AID 651741; active = well fitted activation curve with a large enough effect in the signal ratio; the % refers to the signal ratio)
Procedure, shortened: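 Seeding 2,000 ARE-bla HepG2 cells per well preceded a 5 h incubation at 37 C/5% CO2 and a 16 h compound exposure at 37 C. Beta-lactamase reporter activity was then quantified by fluorescence after 2 h with LiveBLAzer B/G FRET substrate.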

[5] = qHTS assay for small molecule activators of the p53 signaling pathway (AID 651743; active = well fitted activation curve with a large enough effect in the signal ratio, not every such curve was filed as active; the % refers to the signal ratio; also: series mostly up to about 92 µM); conditions: HCT-116 p53RE-bla, beta-lactamase FRET ratio, 16 h; stronger effect = higher value
Procedure, shortened: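 Screen for p53 pathway agonists uses stably transfected p53RE-bla HCT-116 cells, 4,000 per well, treated 16 h at 37 C with compounds in DMSO.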

[6] = qHTS assay for small molecule activators of the nuclear factor-kappa B (NF-kB) signaling pathway (AID 651749; active = well fitted activation curve with a large enough effect in the signal ratio; the % refers to the signal ratio; also: series mostly up to about 77 µM); conditions: NF-kB-bla ME-180 cells, beta-lactamase FRET ratio, 16 h; stronger effect = higher value
Procedure, shortened: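 Stably transfected ME-180 line; NF-kB response element upstream of beta-lactamase. Treatment: compound or DMSO, 16 hr. Detection: fluorescent FRET substrate.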

[7] = biological target: Tumor necrosis factor (Homo sapiens) (UniProt P01375); assay: qHTS assay to identify small molecules that stimulate Tumor Necrosis Factor-alpha (TNF-alpha) secretion (AID 651757; active = well fitted curve in the direction sought with a large enough effect in the signal ratio; the % refers to the signal ratio)
Chain of Tumor necrosis factor (Homo sapiens) (P01375 whole entry, looked up): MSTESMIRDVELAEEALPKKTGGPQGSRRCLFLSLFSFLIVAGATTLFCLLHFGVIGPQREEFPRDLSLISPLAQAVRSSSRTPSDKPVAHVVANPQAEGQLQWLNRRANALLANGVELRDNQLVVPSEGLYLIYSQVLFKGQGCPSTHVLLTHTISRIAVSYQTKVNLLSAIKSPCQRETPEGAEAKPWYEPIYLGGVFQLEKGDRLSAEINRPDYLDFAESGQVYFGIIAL
Procedure, shortened: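 Secreted TNF-alpha from compound-treated THP-1 cells (17 hrs, 37 C) was quantified with a homogeneous time-resolved fluorescence antibody assay.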

[8] = biological target: Peroxisome proliferator-activated receptor alpha (Homo sapiens) (UniProt Q07869); assay: qHTS assay for small molecule agonists of the peroxisome proliferator-activated receptor alpha (PPARalpha) signaling pathway (AID 651778); conditions: PathHunter PPARalpha complementation, chemiluminescence, 6 h; max response: stronger effect = higher value
Chain of Peroxisome proliferator-activated receptor alpha (Homo sapiens) (Q07869 whole entry, looked up): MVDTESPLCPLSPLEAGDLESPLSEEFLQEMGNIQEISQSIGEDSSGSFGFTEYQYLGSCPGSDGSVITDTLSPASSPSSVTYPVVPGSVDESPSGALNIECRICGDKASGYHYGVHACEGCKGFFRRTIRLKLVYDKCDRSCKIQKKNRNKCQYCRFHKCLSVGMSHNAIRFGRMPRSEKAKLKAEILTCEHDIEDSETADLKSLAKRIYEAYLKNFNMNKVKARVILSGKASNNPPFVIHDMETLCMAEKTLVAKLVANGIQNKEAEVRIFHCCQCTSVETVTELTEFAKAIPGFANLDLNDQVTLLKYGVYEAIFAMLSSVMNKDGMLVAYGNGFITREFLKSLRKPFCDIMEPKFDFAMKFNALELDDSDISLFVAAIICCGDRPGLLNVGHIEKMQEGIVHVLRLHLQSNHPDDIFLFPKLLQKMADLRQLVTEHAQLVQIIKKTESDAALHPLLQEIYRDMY
Procedure, shortened: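 Chemiluminescence from complemented enzyme reported PPARalpha activation in cells after 6 hr of compound treatment at 37 C. The detection reagent was incubated for 60 min at room temperature, and compounds were scored as agonists.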

[9] = S16 Schwann cell viability assay (CellTiter-Glo assay) (AID 624031);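 also: cellular ATP luminescence as a viability measure; series mostly up to about 58 µM; nearly all actives have a fitted effect of over 70% in size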
Procedure, shortened: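 Native S16 Schwann cells (rat), serum-containing medium, overnight attachment then 24 h drug exposure at 37 °C/5% CO2. CellTiter-Glo ATP signal; normalized to cell-free and vehicle wells.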

[10] = S16 Schwann cell PMP22 intronic element firefly luciferase assay (AID 624032); also: series mostly up to about 58 µM; nearly all actives have a fitted effect of over 30% in size
Procedure, shortened: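 Luciferase reporter of PMP22 intronic-element expression in stably transfected S16 rat Schwann cells, read by ONE-Glo luminescence after 24 h compound exposure at 37 C. Activity scaled between DMSO (0%) and positive-control PTC124; concentration-effect curves quality-classified.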

[11] = S16 Schwann cell PMP22 intronic element beta-lactamase assay (AID 624044; calls by dose curve; also: nearly all actives have a fitted effect of over 15% in size)
Procedure, shortened: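 Rat S16 Schwann cells with beta-Lac driven by a PMP22 intronic element, compound-treated 24 h at 37 °C. LiveBLAzer FRET B/G read: 460 nm normalized to potassium clavulanate vs DMSO; 535 nm FRET as viability; concentration-effect curves classified.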

[12] = biological target: Glutaminase kidney isoform, mitochondrial (Homo sapiens) (UniProt O94925); assay: qHTS for Inhibitors of Glutaminase (GLS): LOPAC Validation (AID 624146);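 also: glutamate product detected by oxidase and peroxidase coupled Amplex red fluorescence gain; series mostly up to about 46 µM; nearly all actives have a fitted effect of over 60% in size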
Chain of Glutaminase kidney isoform, mitochondrial (Homo sapiens) (O94925 whole entry, looked up, canonical isoform): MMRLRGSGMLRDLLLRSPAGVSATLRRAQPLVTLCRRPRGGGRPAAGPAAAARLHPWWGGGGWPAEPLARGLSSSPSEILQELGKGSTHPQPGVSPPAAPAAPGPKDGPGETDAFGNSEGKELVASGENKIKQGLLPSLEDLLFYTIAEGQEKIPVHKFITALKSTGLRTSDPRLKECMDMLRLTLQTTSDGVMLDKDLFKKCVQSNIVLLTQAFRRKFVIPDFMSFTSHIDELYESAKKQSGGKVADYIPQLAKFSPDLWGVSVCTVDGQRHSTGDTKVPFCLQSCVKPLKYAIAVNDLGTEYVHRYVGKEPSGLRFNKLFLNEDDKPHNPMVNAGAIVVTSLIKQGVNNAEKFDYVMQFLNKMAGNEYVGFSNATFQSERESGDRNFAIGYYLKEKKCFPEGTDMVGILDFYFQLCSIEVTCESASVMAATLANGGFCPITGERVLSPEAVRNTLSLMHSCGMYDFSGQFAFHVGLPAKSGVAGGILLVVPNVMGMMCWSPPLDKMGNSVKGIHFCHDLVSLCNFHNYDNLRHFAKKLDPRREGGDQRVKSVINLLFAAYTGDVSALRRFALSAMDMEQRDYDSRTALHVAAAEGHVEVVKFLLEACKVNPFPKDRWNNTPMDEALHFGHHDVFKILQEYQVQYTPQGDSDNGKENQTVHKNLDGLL
Procedure, shortened: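 Read-out is an Amplex red fluorescence increase coupled through glutamate oxidase and HRP, measured before and after 30 min room-temperature incubation. hKGA is in 45 mM KH2PO4 (pH 8.2) with 0.02% Tween-20; glutamine added as 1mM solution.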

[13] = biological target: Glucagon-like peptide 1 receptor (Homo sapiens) (UniProt P43220); assay: qHTS of GLP-1 Receptor Agonists: LOPAC Validation (AID 624148);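 also: luminescence from a luciferase reporter switched on by cAMP; higher luminescence signal means agonism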
Chain of Glucagon-like peptide 1 receptor (Homo sapiens) (P43220 whole entry, looked up): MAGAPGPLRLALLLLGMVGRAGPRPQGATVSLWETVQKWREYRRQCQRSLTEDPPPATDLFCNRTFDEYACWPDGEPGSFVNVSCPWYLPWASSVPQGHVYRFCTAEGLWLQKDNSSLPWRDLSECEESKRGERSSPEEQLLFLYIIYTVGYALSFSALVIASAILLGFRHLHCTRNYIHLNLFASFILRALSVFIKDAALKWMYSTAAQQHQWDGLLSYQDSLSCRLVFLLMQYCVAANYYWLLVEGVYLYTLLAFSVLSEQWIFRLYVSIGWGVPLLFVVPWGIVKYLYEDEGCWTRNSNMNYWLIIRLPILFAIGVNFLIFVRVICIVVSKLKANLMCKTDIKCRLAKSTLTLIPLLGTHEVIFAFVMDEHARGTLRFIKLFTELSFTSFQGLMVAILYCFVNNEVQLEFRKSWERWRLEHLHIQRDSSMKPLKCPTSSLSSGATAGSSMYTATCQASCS
Procedure, shortened: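 Agonism scored as increased luciferase luminescence driven by cAMP in HEK293 clones carrying GLP-1R. Cells settled 12 hours, received compound for 4-6 hr at 37 deg C, 5% CO2, and were read after 12 min detection reagent at RT.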

[14] = qHTS of Nrf2 Activators: LOPAC Validation (AID 624149)
Procedure, shortened: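 ARE reporter activation measured in AREc32 firefly luciferase cells after 24 hr compound exposure; Steady-Glo luminescence.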

[15] = HTS Assay for Allosteric Antagonists of the Human D2 Dopamine Receptor: Hit Validation in HTRF (AID 624455);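 also: stable D1 dopamine receptor cell line scored for blocking the D1 response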
Procedure, shortened: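 Signal from an HTRF read-out in D1-expressing stable cells gave hit activity as inhibition of the D1 response.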

SMILES: CCC(C)(C)OC(=O)N[C@@H](Cc1c[nH]c2ccccc12)C(=O)N[C@@H](CCSC)C(=O)N[C@@H](CC(=O)O)C(=O)N[C@@H](Cc1ccccc1)C(N)=O
- Potency [1]: inactive

SMILES: CC(=O)[C@@]1(O)CC[C@H]2[C@@H]3C=C(Cl)C4=CC(=O)CC[C@]4(C)[C@H]3CC[C@@]21C
- Potency [1]: inactive

SMILES: CCN1CCCC1CNC(=O)c1cc(S(=O)(=O)CC)ccc1OC (centres undefined)
- Potency [1]: inactive

SMILES: CCOC(=O)Cc1cccc(-c2cc(CCCCCCc3ccc(O[C@H]4O[C@H](COC(C)=O)[C@@H](OC(C)=O)[C@H](OC(C)=O)[C@@H]4OC(C)=O)c(-c4cccc(CC(=O)OCC)c4)c3)ccc2O[C@H]2O[C@H](COC(C)=O)[C@@H](OC(C)=O)[C@H](OC(C)=O)[C@@H]2OC(C)=O)c1
- Potency [1]: inactive

SMILES: Cn1nnnc1SCC1=C(C(=O)O)N2C(=O)[C@@H](NC(=O)[C@H](OC=O)c3ccccc3)[C@H]2SC1
- Potency [1]: inactive

SMILES: CCCCCCCCCC(=O)O
- activity change % (negative = inhibition) [2]: 17.7%
- outcome [3]: inactive
- Potency [1]: inactive
- Potency [4]: inactive
- activation [5]: -0.571% and 9.23%
- activation [6]: -1.38% and -1.03%
- outcome [7]: inactive
- max response [8]: 5.25% and -0.468%

SMILES: CNC[C@@H]1CC[C@@H](N)[C@@H](O[C@H]2[C@H](O)[C@@H](O[C@H]3OC[C@](C)(O)[C@H](NC)[C@H]3O)[C@H](N)C[C@@H]2N)O1
- Potency [1]: inactive

SMILES: O=C(Cn1cnnn1)N[C@@H]1C(=O)N2C(C(=O)O)=C(CSc3nncs3)CS[C@H]12
- Potency [1]: inactive

SMILES: NCCCC(=O)O
- outcome [3]: inactive
- Potency [1]: inactive
- Potency [9]: inactive
- Potency [10]: inactive
- outcome [11]: inactive
- outcome [12]: inactive
- outcome [13]: inactive
- outcome [14]: inactive
- outcome [15]: inactive

Reference: PubChem BioAssay (NCATS)
